From PubChem BioAssay (NCATS)
Inconclusive results are not listed. Some compounds were tested as several samples or in several runs, with calls that do not always agree. Calls of active or inactive are those of the source. Unless noted, calls follow the shape of the dose curve; as a rule, active = well fitted curve in the direction sought with a large enough effect; inconclusive = small, poorly fitted or top-dose-only effect, or another doubt; inactive = no such curve, though single readings can be large; an effect the other way counts as inactive or inconclusive.

Experiments:
[1] = molecular target: Protein phosphatase 1D (Homo sapiens) (UniProt O15297); experiment: RapidFire Mass Spectrometry qHTS Assay for Modulators of WT P53-Induced Phosphatase 1 (WIP1) (AID 1347424);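 also: amount of dephosphorylated VEPPL-S-QETFS peptide product formed by WIP1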; also: potency is read from the fitted curve at half-maximal effect;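 as to activity change, negative = inhibition: series mostly up to about 63 µM; plate controls were DMSO wells for no effect and GSK830371 inhibitor control at 10 µM for full effect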
How it was run: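 WIP1 (10 nM final) was preincubated 1 h at room temperature with compounds in Tris-HCl pH 7.5, 30 mM MgCl2, TCEP, EGTA, BSA; 2 uM VEPPL-pS-QETFS phosphopeptide was added for 5 min, quenched with formic acid, and dephosphorylated product quantified by RapidFire MS.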

[2] = molecular target: Calcium and integrin-binding protein 1 (Homo sapiens) (UniProt Q99828); experiment: Primary qHTS for Identification of Calcium Integrin Binding Protein 1 (CIB1) Competitor (AID 1508620);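 also: GST tagged CIB1 binding a fluorescein labelled alphaIIb integrin peptide tracer; top concentration of the series differs between compounds; % is scaled to controls: 0 for no effect and ±100 for the full control effect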
How it was run: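 Fluorescence polarization competition: CIB1-GST (1 uM final) preincubated with compound 15 min at room temperature, then FITC-labeled alphaIIb peptide (100 nM final) added for another 15 min. Polarization read at Ex 480/Em 540.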

[3] = Primary qHTS for small molecule stabilizers of the endoplasmic reticulum resident proteome: Secreted ER Calcium Modulated Protein (SERCaMP) assay (AID 1508630); also: % is scaled to controls: 0 for no effect and ±100 for the full control effect
How it was run: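 GLuc-SERCaMP-expressing SH-SY5Y cells, pretreated 16 h with compound, are challenged with thapsigargin to empty ER calcium stores; after 4 h, coelenterazine is added directly to the medium and luminescence is imaged.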

[4] = molecular target: Cytochrome P450 2D6 (Homo sapiens) (UniProt P10635); experiment: Cytochrome P450 family 2 subfamily D member 6 (CYP2D6) small molecule antagonists: luciferase biochemical (cell-free) qHTS assay (AID 1645840; active = well fitted curve in the direction sought with a large enough effect in the repeat runs; an effect the other way counts as inactive or inconclusive; also: nearly all actives have a fitted effect of over 55% in size; also: potency is read from the fitted curve at half-maximal effect; as to activity change, negative = inhibition: series mostly up to about 57 µM; % is scaled to controls: 0 for no effect and ±100 for the full control effect)
How it was run: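 P450-Glo luminescent screen: recombinant CYP2D6 enzyme–proluciferin substrate mix preincubated with compound 10 min at room temperature, then NADPH regeneration added for 1 h at room temperature. Detection reagent added for 20 min; luciferin light read as relative luminescence units.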

[5] = molecular target: Cytochrome P450 2C9 (Homo sapiens) (UniProt P11712); experiment: Cytochrome P450 family 2 subfamily C member 9 (CYP2C9) small molecule antagonists: luciferase biochemical (cell-free) qHTS assay (AID 1645842; active = well fitted curve in the direction sought with a large enough effect in the repeat runs; an effect the other way counts as inactive or inconclusive; also: nearly all actives have a fitted effect of over 55% in size; also: potency is read from the fitted curve at half-maximal effect; as to activity change, negative = inhibition: series mostly up to about 57 µM; % is scaled to controls: 0 for no effect and ±100 for the full control effect)
How it was run: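 Luminescence, after 20 min with luciferin detection reagent, reflected CYP2C9 turnover during a 1 h NADPH-driven reaction at 37C. Enzyme-substrate mix contained 0.4% bovine serum albumin and was preincubated with compound 10 min at room temperature.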

[6] = Primary qHTS for inhibitors of La Crosse Virus (LACV) - induced cell death in SH-SY5Y cells (AID 1508616);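 also: top concentration of the series differs between compounds; 0% = infected DMSO wells and 100% = uninfected DMSO wells; higher means more rescue of cells from virus-induced death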
How it was run: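 Protection against LACV-induced cell death is scored in SH-SY5Y cells exposed to compounds and virus (0.01 MOI) for 6 days. Data normalized to virus-infected DMSO wells and virus-free DMSO wells.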

[7] = A High-Content qHTS Against Drug Library for the Identification of Small Molecules that Inhibit DYT1 Early Onset Primary Dystonia-Associated Cell Pathology (AID 1645839; calls by dose curve; also: potency is read from the fitted curve at half-maximal effect; as to % pathology change, negative = correction: series mostly up to about 46 µM)
How it was run: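 Readout: %pathology, the punctate EGFP-TorsinA distribution from imaging, as the primary channel and cell count as the toxicity counterscreen. HEK293 Flp-In cells expressing delE TorsinA were induced with tetracycline and treated with compound for 48 h.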

[8] = molecular target: Protein phosphatase 1D (Homo sapiens) (UniProt O15297); experiment: Rhodamine-PBP qHTS Assay for Modulators of WT P53-Induced Phosphatase 1 (WIP1) (AID 1347425); also: % of control where 0% means no effect
How it was run: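 Steps: enzyme with Rh-PBP sensor and compounds, room-temperature incubation of 1 hr, baseline read, addition of VEPPL-pS-QETFS (10 uM final), kinetic fluorescence reads at 525/598 nm. Activity equals final minus baseline signal.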

[9] = molecular target: Cytochrome P450 3A4 (Homo sapiens) (UniProt P08684); experiment: Cytochrome P450 family 3 subfamily A member 4 (CYP3A4) small molecule antagonists: luciferase qHTS assay (AID 1645841; active = well fitted curve in the direction sought with a large enough effect in the repeat runs; an effect the other way counts as inactive or inconclusive; also: nearly all actives have a fitted effect of over 45% in size)
How it was run: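 P450-Glo CYP3A4 enzyme with proluciferin substrate was preincubated with DMSO-dissolved compounds for 10 min at room temperature. NADPH regeneration solution started a 1 h reaction. Detection reagent stopped it, and luminescence was read after 20 min.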

[10] = molecular target: N-terminal Xaa-Pro-Lys N-methyltransferase 1 (Homo sapiens) (UniProt Q9BV86); experiment: Confirmatory qHTS for Inhibitors of N-terminal methyltransferase 1 (NTMT1): MTaseGlo Assay (AID 1645874);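 also: luminescence from SAH made as NTMT1 methylates SPKRIA peptide using SAM; series mostly up to about 100 µM; 0% = DMSO control and -100% = no-enzyme control; nearly all actives have a fitted effect of over 65% in size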
How it was run: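 Compounds are incubated with 125 nM NTMT1 and 100 uM SAM for 15 min before the SPKRIA peptide (1 uM) starts a 30 min room-temperature methylation. SAH is measured by coupled luciferase luminescence and curves fitted to a Hill equation.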

Papain (Carica papaya) = Papain (Carica papaya) (UniProt P00784); experiment: Primary qHTS assay for inhibitors of the protease papain (AID 1645873);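 also: papain turnover of Z-FR-AMC read as the AMC fluorescence gain over 10 min; potency is read from the fitted curve at half-maximal effect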
[11] = molecular target: Calcium and integrin-binding protein 1 (Homo sapiens) (UniProt Q99828); experiment: Confirmatory qHTS for Identification of Calcium Integrin Binding Protein 1 (CIB1) Competitor (AID 1508617); also: % is scaled to controls: 0 for no effect and ±100 for the full control effect; nearly all actives have a fitted effect of over 65% in size
How it was run: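 Binding competition between test compounds and fluorescent alphaIIb peptide for 1 uM CIB1-GST is monitored by FP at 480/540 nm. Final compound range is up to 114 uM; unlabeled peptide serves as reference competitor.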

Sequence of Cytochrome P450 2C9 (Homo sapiens) (P11712 whole entry, looked up): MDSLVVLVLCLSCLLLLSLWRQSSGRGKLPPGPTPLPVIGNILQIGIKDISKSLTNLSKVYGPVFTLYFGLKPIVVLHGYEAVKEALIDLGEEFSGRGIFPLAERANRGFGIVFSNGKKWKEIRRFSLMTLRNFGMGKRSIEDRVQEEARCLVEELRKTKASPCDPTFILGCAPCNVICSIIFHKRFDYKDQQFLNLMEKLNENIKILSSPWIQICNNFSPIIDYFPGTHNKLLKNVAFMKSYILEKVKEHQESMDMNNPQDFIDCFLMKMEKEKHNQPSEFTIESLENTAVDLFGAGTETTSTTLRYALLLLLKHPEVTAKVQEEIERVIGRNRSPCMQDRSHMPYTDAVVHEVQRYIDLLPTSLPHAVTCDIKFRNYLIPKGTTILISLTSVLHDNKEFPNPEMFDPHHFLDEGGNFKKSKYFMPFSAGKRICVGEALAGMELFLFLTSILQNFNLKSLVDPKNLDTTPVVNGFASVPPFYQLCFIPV
Sequence of Protein phosphatase 1D (Homo sapiens) (O15297 whole entry, looked up): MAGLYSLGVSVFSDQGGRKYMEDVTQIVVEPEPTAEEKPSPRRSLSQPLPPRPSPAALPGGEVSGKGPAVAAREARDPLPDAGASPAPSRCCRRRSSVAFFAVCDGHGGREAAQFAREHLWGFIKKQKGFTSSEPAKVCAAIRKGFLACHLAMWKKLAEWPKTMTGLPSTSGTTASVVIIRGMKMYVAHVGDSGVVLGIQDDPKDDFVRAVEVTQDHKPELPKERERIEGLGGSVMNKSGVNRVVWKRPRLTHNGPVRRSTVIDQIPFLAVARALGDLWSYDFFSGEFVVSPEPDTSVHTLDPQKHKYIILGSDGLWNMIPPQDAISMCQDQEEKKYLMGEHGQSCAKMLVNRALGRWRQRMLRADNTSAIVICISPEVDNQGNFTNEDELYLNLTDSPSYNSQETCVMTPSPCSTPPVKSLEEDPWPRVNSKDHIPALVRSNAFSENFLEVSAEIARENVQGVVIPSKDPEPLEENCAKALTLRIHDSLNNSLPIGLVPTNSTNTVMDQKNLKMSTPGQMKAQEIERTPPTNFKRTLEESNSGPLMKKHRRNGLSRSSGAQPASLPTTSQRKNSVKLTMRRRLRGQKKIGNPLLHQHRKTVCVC
Sequence of Cytochrome P450 2D6 (Homo sapiens) (P10635 whole entry, looked up): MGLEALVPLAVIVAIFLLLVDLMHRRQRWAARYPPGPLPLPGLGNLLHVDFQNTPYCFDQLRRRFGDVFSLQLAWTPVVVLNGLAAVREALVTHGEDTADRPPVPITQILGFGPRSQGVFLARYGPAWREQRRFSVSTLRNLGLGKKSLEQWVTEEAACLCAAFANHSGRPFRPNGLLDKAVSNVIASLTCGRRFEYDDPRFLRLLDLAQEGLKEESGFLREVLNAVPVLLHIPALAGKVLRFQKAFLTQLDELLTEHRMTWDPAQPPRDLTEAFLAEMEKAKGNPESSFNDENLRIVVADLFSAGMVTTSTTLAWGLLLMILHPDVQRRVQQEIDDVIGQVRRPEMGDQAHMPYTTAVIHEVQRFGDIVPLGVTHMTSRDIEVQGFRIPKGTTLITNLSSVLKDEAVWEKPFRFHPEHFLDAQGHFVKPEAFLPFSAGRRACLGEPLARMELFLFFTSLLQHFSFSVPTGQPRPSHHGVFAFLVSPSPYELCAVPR
Sequence of Calcium and integrin-binding protein 1 (Homo sapiens) (Q99828 whole entry, looked up): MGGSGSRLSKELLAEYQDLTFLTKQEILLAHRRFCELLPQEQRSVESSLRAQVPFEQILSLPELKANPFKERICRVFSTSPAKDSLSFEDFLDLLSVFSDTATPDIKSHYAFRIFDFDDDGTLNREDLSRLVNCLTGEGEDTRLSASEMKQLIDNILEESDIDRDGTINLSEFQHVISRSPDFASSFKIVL
Sequence of N-terminal Xaa-Pro-Lys N-methyltransferase 1 (Homo sapiens) (Q9BV86 whole entry, looked up): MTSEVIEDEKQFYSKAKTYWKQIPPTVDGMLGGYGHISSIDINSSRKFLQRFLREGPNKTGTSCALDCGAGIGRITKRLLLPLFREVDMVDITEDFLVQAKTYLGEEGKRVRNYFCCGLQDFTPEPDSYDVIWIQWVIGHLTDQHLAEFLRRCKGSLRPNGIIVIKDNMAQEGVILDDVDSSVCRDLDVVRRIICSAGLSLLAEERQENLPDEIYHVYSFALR
Sequence of Papain (Carica papaya) (P00784 whole entry, looked up): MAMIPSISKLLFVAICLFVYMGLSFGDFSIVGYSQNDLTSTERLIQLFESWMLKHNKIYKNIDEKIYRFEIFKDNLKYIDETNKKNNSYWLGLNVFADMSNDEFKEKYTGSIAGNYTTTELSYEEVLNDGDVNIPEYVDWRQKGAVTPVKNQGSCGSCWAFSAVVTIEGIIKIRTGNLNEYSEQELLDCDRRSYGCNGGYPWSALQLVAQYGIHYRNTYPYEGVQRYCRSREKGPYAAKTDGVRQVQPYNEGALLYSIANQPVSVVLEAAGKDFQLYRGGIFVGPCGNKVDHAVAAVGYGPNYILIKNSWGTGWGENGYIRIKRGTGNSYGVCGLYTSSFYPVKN
Sequence of Cytochrome P450 3A4 (Homo sapiens) (P08684 whole entry, looked up): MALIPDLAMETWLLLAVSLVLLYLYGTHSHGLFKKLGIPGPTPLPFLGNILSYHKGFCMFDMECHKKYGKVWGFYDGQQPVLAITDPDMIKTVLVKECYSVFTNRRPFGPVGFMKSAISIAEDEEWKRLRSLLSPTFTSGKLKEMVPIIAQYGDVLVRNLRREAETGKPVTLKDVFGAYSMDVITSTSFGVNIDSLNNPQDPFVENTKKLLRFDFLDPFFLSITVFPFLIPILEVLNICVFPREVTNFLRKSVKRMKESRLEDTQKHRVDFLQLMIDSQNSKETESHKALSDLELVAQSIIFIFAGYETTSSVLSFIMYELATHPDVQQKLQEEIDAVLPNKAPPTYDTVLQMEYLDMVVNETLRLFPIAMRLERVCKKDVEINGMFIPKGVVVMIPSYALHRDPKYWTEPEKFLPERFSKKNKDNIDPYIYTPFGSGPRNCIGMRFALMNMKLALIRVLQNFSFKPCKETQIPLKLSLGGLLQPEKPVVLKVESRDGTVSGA

Oc1c(Cl)cc(Cl)cc1Sc1cc(Cl)cc(Cl)c1O
active: Potency [1] 12.6 µM | Potency [4] 12 µM | Potency [5] 6.01 µM
inactive: Potency [2] | Potency [3]

Cc1cc(O)c(C(C)C)cc1Cl
inactive: Potency [1] | Potency [6] | Potency [2] | Potency [3] | Potency [7]
active: Potency [4] 12.3 µM | Potency [5] 21.9 µM

C[C@]12CCC(=O)C=C1CC[C@H]1[C@@H]3CC[C@](O)(C(=O)CO)[C@@]3(C)C[C@H](O)[C@@]12F
inactive: Potency [1] | outcome [8] | Potency [2] | Potency [3] | Potency [4] | Potency [5]

CCCN1CCCC[C@H]1C(=O)Nc1c(C)cccc1C
active: Potency [4] 4.9 µM
inactive: Potency [1] | Potency [2] | Potency [3] | Potency [7] | Potency [5]

CC(C)(C(=O)c1cccnc1)c1cccnc1
inactive: outcome [8] | Potency [6] | Potency [2] | Potency [7] | Potency [4] | Potency [5]

Cc1c(C(C)C)c(=O)n(-c2ccccc2)n1C
inactive: Potency [1] | Potency [6] | Potency [2] | Potency [3] | Potency [7] | Potency [4] | Potency [5]

CCOC(=O)COc1ccc2c(C)c(CCN(CC)CC)c(=O)oc2c1Cl
inactive: Potency [1] | outcome [8] | Potency [2] | Potency [7] | outcome [9] | Potency [5]

C[C@]12CC[C@@H]3c4ccc(O)cc4CC[C@H]3[C@@H]1C[C@@H](O)[C@@H]2O
inactive: Potency [1] | Potency [6] | Potency [2] | Potency [3] | Potency [7] | Potency [4] | Potency [5] | Potency [10]

CCCC(=O)O[C@]1(C(=O)CO)CC[C@H]2[C@@H]3CCC4=CC(=O)CC[C@]4(C)[C@H]3[C@@H](O)C[C@@]21C
inactive: outcome [8] | Potency [2] | Potency [3] | Potency [5]

Nc1ccc(C(=O)Nc2ccccc2N)cc1
inactive: Potency [1] | outcome [8] | Potency [2] | Potency [3] | Potency [4] | Potency [5]

C[C@@H]1C[C@H]2[C@@H]3CCC4=CC(=O)C=C[C@]4(C)[C@@]3(F)[C@@H](O)C[C@]2(C)[C@H]1C(=O)CO
active: Potency [5] 11 µM
inactive: outcome [8] | Potency [6] | Potency [2] | Potency [3]

Nc1ccc(/C=C/c2ccc(N)cc2S(=O)(=O)O)c(S(=O)(=O)O)c1
inactive: activity change, negative = inhibition [8] 11.7% [at 0.575 µM] | activity change [6] 5.33% [at 0.0343 µM] | activity change, negative = inhibition [2] -1.2% [at 1.07 µM] | % pathology change, negative = correction [7] 12.8% [at 0.369 µM] | activity change, negative = inhibition [4] 18.7% [at 0.91 µM] | activity change, negative = inhibition [5] 13.7% [at 0.91 µM]

COc1ccc(CN2CCN(C(c3ccc(F)cc3)c3ccc(F)cc3)CC2)c(OC)c1OC
inactive: Potency [1] | outcome [8] | Potency [2]
active: Potency [4] 2.19 µM | Potency [5] 11 µM

O=c1[nH]c(=O)n([C@H]2CCCO2)cc1F
inactive: Potency [1] | Potency [6] | Potency [2] | Potency [7] | Potency [4] | Potency [5]

Oc1ccc(Cl)cc1Sc1cc(Cl)ccc1O
inactive: Potency [6] | Potency [3]
active: Potency [1] 31.6 µM | Potency [4] 12.3 µM | Potency [5] 12.3 µM

C#C[C@]1(OC(C)=O)CC[C@H]2[C@@H]3CCC4=C[C@@H](OC(C)=O)CC[C@@H]4[C@H]3CC[C@@]21C
active: Potency [5] 13.6 µM
inactive: outcome [8] | Potency [6] | Potency [2] | Potency [3]

COc1cc(NS(C)(=O)=O)ccc1Nc1c2ccccc2nc2ccccc12
active: Potency (Papain (Carica papaya)) 22.4 µM
inactive: Potency [6] | Potency [3]

CC(O)C(=O)O (centres undefined)
active: Potency [4] 12.3 µM
inactive: Potency [1] | outcome [8] | Potency [3] | Potency [7] | Potency [5]

C[C@]12C=CC(=O)C=C1[C@@H](F)C[C@@H]1[C@@H]2[C@@H](O)C[C@@]2(C)[C@H]1CC[C@]2(O)C(=O)CO
inactive: Potency [1] | outcome [8] | Potency [2] | Potency [3] | Potency [7] | Potency [4] | Potency [5]

C/C=C/c1ccc(OC)cc1
inactive: outcome [8] | Potency [6] | Potency [3] | Potency [7]

O=c1c(-c2ccccc2)c1-c1ccccc1
inactive: Potency [2] | Potency [3] | Potency [4]

CO/N=C1\CN(c2nc3c(cc2F)c(=O)c(C(=O)O)cn3C2CC2)CC1CN (centres undefined)
inactive: Potency [1] | outcome [8] | Potency [2] | Potency [3] | Potency [4] | Potency [5]

CCCCCCCCCCOCC(O)CN (centres undefined)
active: Potency [4] 4.83 µM | Potency [5] 10.8 µM
inactive: Potency [1] | Potency [2] | Potency [3]

CCOC(=O)[C@H](CCc1ccccc1)N[C@@H](C)C(=O)N1Cc2ccccc2C[C@H]1C(=O)O
inactive: Potency [1] | Potency [6] | Potency [2] | Potency [7] | Potency [4]
6.92 µM (active) and inactive: Potency [5]

CC(=O)Oc1ccc(C(c2ccc(OC(C)=O)cc2)c2ccccn2)cc1
inactive: outcome [8] | Potency [6] | Potency [2] | Potency [3] | Potency [7]
active: Potency [4] 15.5 µM | Potency [5] 17.4 µM

Cc1c(C)n(CCN(C)C)c2ccc(C(=O)OCCN(C)C)cc12
inactive: outcome [8] | Potency [6] | Potency [2] | Potency [3] | Potency [4] | Potency [5]

CCCCCCCCCCCCCCCC[N+](C)(C)CCN(Cc1ccc(OC)cc1)c1ncccn1
inactive: Potency [1] | Potency [6] | Potency [11] | Potency [3]
active: Potency [5] 24.5 µM

Oc1c(I)cc(Cl)c2cccnc12
inactive: outcome [8] | Potency [6]
active: Potency [7] 5.62 µM
